Pf Dd2 growth = inhibitors of Plasmodium falciparum Dd2 growth; P. falciparum Dd2 growth, SYBR Green, 72 h; Potency, µM (highest dose often 28.9 µM), for the others: top-dose activity, negative = inhibition, hits mostly inhibitors; 4.3% of 120,000 active; active = well fitted inhibition curve with a large enough effect;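 note: plate controls were DMSO vehicle for no effect and reference drug for full effect; nearly all actives have a fitted effect of over 65% in size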
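Infected erythrocytes (Dd2, 0.3% parasitemia, 2.5% hematocrit final) are added to compound in RPMI-1640/Albumax II medium, grown 72 h at 37C in low oxygen, then lysed with saponin/Triton-X containing SYBR Green and read by fluorescence.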
An asterisk follows results filed as active; i = inactive; [ ] = remark or other dose. The entries come from a sample that favours hits as a whole. Potency is the fitted concentration of half-maximal effect.

SMILES | Pf Dd2 growth
CCOc1ccc(CC(=O)NCCc2csc(-c3ccc(C)cc3)n2)cc1 | 10µM*
COc1ccc(NC(=O)C2=C(C)Nc3nc(SCc4ccc(Cl)cc4)nn3C2c2cccc(OC)c2OC)cc1 (stereo unspecified) | i
CN1CCCC2(CC1)CCN(C(=O)CC13CC4CC(CC(O)(C4)C1)C3)CC2 | -10.2%
CCN(CC)C(=O)N1C[C@@H](Oc2cccnc2)C[C@H]1C(=O)N1CCOCC1 | -24.8%
COCCN1CCC(CN(Cc2ccncc2)C(=O)c2scnc2C)CC1 | -7.5%
CC(C)CN1CCN(C(=O)C2CCCN(S(C)(=O)=O)CCC(=O)NCC2)CC1 (stereo unspecified) | -2.7%
COc1ccc(-c2nnc([C@H]3CCN(Cc4cccc(C#N)c4)C3)o2)cc1 | 14.1µM*
CCN(CC)C(=O)c1coc(COc2ccc3c(c2)C(c2ccc(C)cc2)N(C(=O)C2CC2)CC3)n1 (stereo unspecified) | i
COc1ccc(CNC(=O)N2CCC(OC3CCN(S(C)(=O)=O)CC3)CC2)cc1 | i
CN(C)S(=O)(=O)c1ccc(C(=O)NCCSc2c(-c3ccc(Cl)cc3)[nH]c3ccccc23)cc1 | 8.91µM*
O=C(c1cccnc1)N1CCC(N2CC3CC(C2)[C@H]2CCCC(=O)N2C3)CC1 (stereo partly specified) | -7.8%
COc1ccccc1Nc1c2c(nc3ccc(NC(=O)c4ccccc4F)cc13)CCCC2 | 3.55µM*
Cc1noc(C)c1CCCNC(=O)c1ccc(N2CCC[C@H]2CO)nc1 | -11.1%
CC(C)(C)OC(=O)N1CCC(c2c(C(=O)N3CCN(C(=O)c4ccco4)CC3)cnn2-c2ccc(Cl)cc2)CC1 | 103.7%[5.79 µM]
CCc1noc([C@@H]2CC(F)(F)CN2C(=O)CCn2ccnc2)n1 | 3.6%
CCOc1ccc(C(=O)Nc2ccc(-c3nnc4n3CCCCC4)cc2)cc1OCC | -18.1%
CCN(CC)C(=O)N1CCCN(S(=O)(=O)c2ccccc2)CCC(=O)NCC1 | -2.7%
Cc1cc(C)cc(OCC(=O)NCC(c2ccc(Cl)cc2)N2CCCCC2)c1 (stereo unspecified) | 11.2µM*
Cc1ccccc1Nc1c(-c2c[nH]c3ccccc23)nc2ccc(Cl)cn12 | i
COCc1ncc(C)n1C1CCCNC1 (stereo unspecified) | -9.9%
Fc1ccccc1CNC[C@H]1Cn2cc(-c3ccccc3)nc2CO1 | i
CN(C)c1ccc(CNC(=O)c2ccc3nc(Cc4ccccc4)oc3c2)cc1 | -26.3%
Cc1cc(Nc2ccc(F)cc2)nc(-n2nc(C)cc2C)n1 | 11.2µM*
O=C(N[C@H]1CCCNC1=O)C1=C[C@@H](NS(=O)(=O)c2cccs2)[C@@H](O)[C@H](O)C1 | -8.3%[44.1 µM]
Fc1ccc(-c2ccc3ncc(Nc4ncccn4)n3n2)cc1 | 0.9%[44.1 µM]
SMILES | Pf Dd2 growth
COc1ccc(NC(=O)Cn2c(=O)n(-c3ccccc3)c(=O)c3c4c(sc32)CCCC4)c(OC)c1 | 26.1%
Cc1nccn1CCCC(=O)N1CCC2(CC1)CNC(C(=O)O)C2 (stereo unspecified) | 1.9%
Cn1cccc1C(=O)NC1CCCN(c2cc(-c3ccc(Cl)cc3)[nH]n2)C1 (stereo unspecified) | -6.8%
COc1cccc(C2C(C(=O)Nc3ccc(Cl)cc3)=C(C)Nc3c(C(=O)Nc4ccccc4)cnn32)c1OC (stereo unspecified) | 12.6µM*
O=C(NC1CCCN(c2cc(-c3ccccc3)[nH]n2)C1)c1ccc2[nH]ccc2c1 (stereo unspecified) | -4.6%
COc1cc(NC(=O)[C@H]2CCC[C@H]2NC(=O)c2cnc(C)cn2)cc(OC)c1 | 5.2%
C[S+](=O)([O-])c1ccc(-c2ccc3ncn(-c4ccc(F)cc4F)c(=O)c3n2)cc1 | i
Cc1ccc(C(=O)NC2CCN(C(=O)N3CC4CC(C3)[C@H]3CCCC(=O)N3C4)CC2)cc1 (stereo partly specified) | i
COc1ccc(CNC(=O)C(=O)NCC(c2ccc3c(c2)OCO3)N2CCOCC2)cc1 (stereo unspecified) | -4.8%
OC1(CN2CCN(CCc3ccccn3)CC2)CCCNC1 (stereo unspecified) | -3.2%
Cc1nc(CC2CCN(C(=O)Cc3ccccc3)CC2)n[nH]1 | 23.8%
Cc1ccc(NC(=O)C2CCCN(S(=O)(=O)c3cccc4cccnc34)C2)cc1Cl (stereo unspecified) | -1.5%
COc1ccc(Nc2cc(C)c3cc(NC(=O)COc4cccc(C)c4)ccc3n2)cc1 | 3.98µM*
COc1ccc(NC(=O)c2cnc3c(c2)N([S+](=O)([O-])c2cccnc2)CCC3)cc1OC | 2.5%
CC(C)(C)c1ccnc(N[C@H]2CO[C@H]3[C@@H]2OC[C@@H]3NC(=O)CCCC(=O)O)n1 | -11.0%[44.1 µM]
CCNC(=O)N[C@@H]1C=C[C@@H](c2c(C)nn(-c3ccc(C(C)(C)C)cc3)c2C)C1 | -5.2%[44.1 µM]
Cc1ccc(C)c(S(=O)(=O)c2cn(Cc3ccccc3)c3cc(N4CCCC4)c(F)cc3c2=O)c1 | 10µM*
COc1ccc(Cn2c(C(=O)O)c(CNCc3ccc(OC)cc3OC)c3ccc(C)cc32)cc1 | 6.31µM*
O=C(N[C@H]1C[C@H]2C(=O)NC[C@@H](CCC(=O)N3CCN(c4ccccn4)CC3)N2C1)c1ccccc1 | 5.8%
Cc1ccccc1Nc1c(-c2ccc(N3CCOCC3)cc2)nc2ccc(Br)cn12 | 8.91µM*
CN(Cc1cc(C(C)(C)C)n[nH]1)C(=O)[C@H]1CCC[C@@H](O)C1 | -8.5%
CCCCN(Cc1ccsc1)C(=O)c1cnc(Nc2ccccc2)nc1 | -15.2%
Cc1nc2c(c(C)nn2-c2ccccc2)c(C)c1CCC(=O)NCCc1ccccc1 | -23.1%
O=C(O)c1cc(-n2c(/C=C\c3ccc(F)cc3)nc3ccccc3c2=O)ccc1Cl | -12.2%
COc1ccc(N2CC3CCC(C2)N3Cc2cccc(-c3cccnc3)c2)cc1 | 11.2µM*
SMILES | Pf Dd2 growth
c1cc2nc(C3CCNC3)[nH]c2cn1 (stereo unspecified) | i
CC(C)OCCCNC(=O)c1ccc(N2CC3CC(C2)[C@H]2CCCC(=O)N2C3)nc1 (stereo partly specified) | 0.3%
Cn1cc([C@@H](NC(=O)CN2CCOc3ccccc3C2)C2CC(O)C2)cn1 (stereo partly specified) | 1.8%
Cc1ccc2oc(=O)n(CCC(=O)NC3CCCN(c4ncccn4)C3)c2c1 (stereo unspecified) | -14.7%
COC1CN(c2cccc(F)c2)C12CCN(C(=O)C1CCCCC1)CC2 (stereo unspecified) | 10µM*
CN(C)C(=O)c1cc2cccnn2n1 | 8.0%[44.1 µM]
CCOC(=O)c1cc(OC(=O)c2ccc(OC)cc2)n(-c2ccccc2)n1 | -10.4%
CCOc1ccc(C(=O)N2CCC3(CCNC(=O)CC3)CC2)cc1 | -21.6%
Cc1cc(C)c([S+](=O)([O-])c2nnn3c2nc(N2CCOCC2)c2ccccc23)c(C)c1 | 8.91µM*
CN(Cc1ccc(-c2ccccc2)cc1)C(=O)c1cccc(Cl)c1 | -12.9%[44.1 µM]
CNC(C)c1cnccn1 (stereo unspecified) | 18.0%[44.1 µM]
CCOC(=O)C1CCCN(C(=O)Cn2ncc3c(C)n(Cc4ccc(Cl)cc4)c(C)c3c2=O)C1 (stereo unspecified) | -17.7%
O=S1(=O)N(Cc2ccccc2)CCCN1Cc1cccc(Cl)c1 | 8.9%
CC(=O)N1CC2(CCN(Cc3cncn3C3CC3)CC2)CC1C(=O)O (stereo unspecified) | -2.1%
